LmPK inh – qHTS Assay for Inhibitors of Leishmania Mexicana Pyruvate Kinase (LmPK); Q27686; purified LmPK, Kinase-Glo ATP luminescence, 1 h; Potency, µM (highest dose often 57.5 µM), usual class: inhibitors; 290,000 tested, 0.37% active; AID 1721, 2009
Target sequence (Q27686 whole entry, looked up): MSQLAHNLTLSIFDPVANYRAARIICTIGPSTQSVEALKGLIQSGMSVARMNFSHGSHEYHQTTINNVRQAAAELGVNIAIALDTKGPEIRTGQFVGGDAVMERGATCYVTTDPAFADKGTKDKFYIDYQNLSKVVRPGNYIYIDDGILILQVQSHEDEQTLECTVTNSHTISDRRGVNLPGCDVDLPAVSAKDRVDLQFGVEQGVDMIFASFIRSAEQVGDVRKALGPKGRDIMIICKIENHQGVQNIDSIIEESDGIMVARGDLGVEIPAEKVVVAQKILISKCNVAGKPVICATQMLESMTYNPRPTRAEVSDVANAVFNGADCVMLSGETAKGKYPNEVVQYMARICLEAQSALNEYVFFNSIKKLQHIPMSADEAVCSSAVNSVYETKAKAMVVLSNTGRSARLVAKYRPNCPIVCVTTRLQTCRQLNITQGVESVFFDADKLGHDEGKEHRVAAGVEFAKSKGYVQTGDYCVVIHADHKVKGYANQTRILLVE
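In 50 mM imidazole pH 7.2 with 7 mM MgCl2, LmPK (0.1 nM) turned over PEP (0.5 mM) and ADP (0.1 mM) for 1 h at room temperature. Luciferase read-out of ATP.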
Cycloheximide cs – Cycloheximide Counterscreen for Small Molecule Inhibitors of Shiga Toxin; max response, %; 300,000 tested, 12% active; cell reporter, cycloheximide protein synthesis inhibition counterscreen; in the data active means max response mostly above about 13%, no sharp cut-off; inactive means mostly below about 14%; further: read at 38.3 µM for the half of the compounds with a filed dose
Shiga toxin inh – A qHTS for Small Molecule Inhibitors of Shiga Toxin; inhibition, % at 38.7 µM; 290,000 tested, 9.2% active; Vero cells, Shiga toxin protein synthesis inhibition reporter; AID 2315, 2010; in the data active means inhibition mostly above about 28%, no sharp cut-off; inactive means mostly below about 43%
Pf growth 48h – Primary qHTS for delayed death inhibitors of the malarial parasite plastid, 48 hour incubation | P. falciparum luciferase growth in erythrocytes, 48 h | Potency, µM (highest dose often 28.7 µM), actives largely listed as inhibitors | 310,000 tested, 5.9% active | AID 504832, 2011
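Luciferase-expressing parasites in RBCs, 2% Hct / 0.1% parasitemia final; RPMI 1640 + 0.5% Albumax; 37 C, 5% CO2, one generation; luminescence read-out, lower signal = inhibition.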
Pf growth 96h – Primary qHTS for delayed death inhibitors of the malarial parasite plastid, 96 hour incubation | P. falciparum luciferase reporter growth, 96 h | Potency, µM (doses to about 28.7 µM), hits mostly inhibitors | AID 504834, 2011 | 320,000 tested, 6.9% active
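P. falciparum expressing integrated firefly luciferase, in erythrocytes at 2% hematocrit, 0.05% parasitemia, incubated with compounds 96 h at 37 C, 5% CO2. Growth inhibition read as loss of luminescence; two-generation exposure targets delayed-death apicoplast inhibitors.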
Hits are given with their value; - = inactive; ? = inconclusive; . = no result given. Sampled rows, rich in hits. Any-hit rate of the full collection: about 22%. Unless noted, the call rests on the fitted dose curve; in most records, active means well fitted inhibition curve with a large enough effect; inconclusive means small, poorly fitted or top-dose-only effect, or another doubt; inactive means no such curve, though single readings can be large or run the other way.

SMILES	LmPK inh	Cycloheximide cs	Shiga toxin inh	Pf growth 48h	Pf growth 96h
CCc1ccc(C(=O)N/N=C(\C)c2cccnc2)s1	-	-	-	-	-
O=C(COc1cc2oc(=O)c3c(c2cc1Cl)CCC3)NCC(O)c1ccccc1 (centres undefined)	-	-	-	-	13.1µM
Nc1ccc(-n2nncc2-c2ccc(Cl)cc2)cc1	-	-	-	?	.
O=C(CCc1nc2ccccc2[nH]c1=O)N/N=C/c1ccccc1	-	-	-	-	?
COC(=O)C(C)CCCC(C)CCCC(C)CCCC(C)C (centres undefined)	.	-	-	.	.
Cn1cc(Cl)c(C(=O)N/N=C/c2ccc3c4c(cccc24)CC3)n1	-	29	61	-	-
CCOc1ccccc1CN1CCNC(=O)C1CC(=O)NCc1nc(C)cs1 (centres undefined)	-	-	-	-	9.3µM
O=S(=O)(NCC(c1cccnc1)N1CCN(c2ccccc2F)CC1)c1cccs1 (centres undefined)	-	-	-	13.1µM	?
COc1ccccc1-n1cnc2cc(C(=O)NCc3ccco3)ccc21	-	-	-	?	-
CCn1c(=S)sc2c(=O)n(CC(=O)Nc3ccc(OC)c(Cl)c3)c(C)nc21	-	-	-	-	-
O=Cc1ccc(-c2cccc(C(=O)O)c2)o1	-	-	-	-	?
CCN(Cc1ccncc1)C(=O)CCc1nnc(CCc2ccc(OC)cc2)o1	-	-	-	-	?
Cc1ccc(N(C)S(=O)(=O)c2ccc(-c3cnc(C4CC4)o3)cc2)cc1	-	-	-	?	?
O=c1[nH]c(C2CCN(S(=O)(=O)c3ccc(S(=O)(=O)NC4CC4)cc3)CC2)nc2c1nnn2Cc1ccccc1	-	-	-	3.7µM	-
CC(=O)CC(c1ccc([N+](=O)[O-])cc1)c1c(O)c2ccccc2oc1=O (centres undefined)	-	-	-	-	.
COc1ccc(CN2CCCCCC2)cc1	-	-	-	?	?
Cc1c(OCC(=O)NCCCN2CCCC2=O)ccc2c3c(c(=O)oc12)CCC3	-	-	-	-	?
COc1ccccc1NC(=O)CCCc1nnc2n(C)c(=O)c3sccc3n12	-	-	-	-	-
COc1ccc(NC(=O)c2cc(-c3ccccc3Cl)no2)cc1	-	32	69	-	-
C/C(=N\NC(=O)COc1ccc([N+](=O)[O-])cc1)c1ccco1	.	.	.	-	-
O=c1[nH]c(C2CCN(S(=O)(=O)c3ccc(S(=O)(=O)NC4CC4)cc3)CC2)nc2c1nnn2Cc1ccc(F)cc1	-	-	-	?	?
C/C(=N\Nc1ccc([N+](=O)[O-])cc1)c1ccco1	-	47	34	-	-
CCCOC1CCCN(C(=O)c2ccc3oc(C(C)C)nc3c2)C1 (centres undefined)	-	38	94	-	-
CCOC(=O)CC(NC(=O)C(Cc1ccc(N(CCCl)CCCl)cc1)NC(C)=O)C(=O)OCC (centres undefined)	-	-	-	9.3µM	-
Cc1cc(C(=O)CSc2nnc(-c3ccccc3F)o2)c(C)n1Cc1cccs1	-	19	-	-	-
SMILES	LmPK inh	Cycloheximide cs	Shiga toxin inh	Pf growth 48h	Pf growth 96h
COc1ccc(OC)c(CCNC(=O)CN2C(=O)COc3ccc(S(=O)(=O)N4CCOCC4)cc32)c1	-	-	-	-	-
COc1ccc2ncc(S(=O)(=O)c3ccccc3)c(N3CCC4(CC3)OCCO4)c2c1	-	-	-	8.28µM	?
O=C(CCc1nc2ccccc2[nH]1)Nc1ccccc1F	-	-	-	-	-
Cc1ccc(C(=O)OC(C)C(=O)NC(C)CCc2ccccc2)o1 (centres undefined)	.	.	.	-	-
Cc1cc(=O)oc2c(C)c(OC(C)C(=O)NCC(O)c3ccccc3)ccc12 (centres undefined)	-	-	-	?	?
Cc1ccc(C)c(C(=O)COC(=O)Cn2c(C)csc2=O)c1	-	-	-	-	-
Cc1cc(NC(=O)c2ccc(C#N)cc2)on1	-	10.6	-	-	-
Cc1cccc(NC(=O)C(Cc2ccccc2)n2cccc2)c1 (centres undefined)	-	-	-	?	?
CN(C)S(=O)(=O)c1ccc(C(=O)N2CCN(S(=O)(=O)c3cccs3)CC2)cc1	-	-	-	-	-
COc1cc(CCC(=O)NCc2ccc(F)cc2)cc(OC)c1OC	-	-	-	-	-
C=CCSc1nc2sc3c(c2c(=O)n1-c1ccccc1)CCN(C)C3	-	-	-	?	0.586µM
O=C(c1nc2ccccn2c1CNCC1OCCc2ccccc21)N1CCOCC1 (centres undefined)	-	-	-	-	12µM
Cc1cc(OCC(=O)Nc2ccc(N3CCN(C)CC3)cc2)ccc1Cl	-	38	77	-	?
O=C(Cc1ccccc1)NNC(=O)c1ccccc1C(=O)O	-	15	-	-	-
CCN1CCN(c2ccc(S(=O)(=O)N3CCOCC3)cc2NC(=O)/C=C/c2ccc(C)cc2)CC1	.	.	.	-	?
CCC(=O)Nc1cccc(-c2ccc(N3CCCCC3)nn2)c1	-	-	-	-	-
C=CCn1c(SCc2c(C)noc2C)nc2cc(C(=O)O)ccc2c1=O	-	-	-	-	.
COc1cccc(C(=O)NCCn2ccc3ccccc32)c1	-	25	45	-	-
CC(C)CN(C(=O)c1cccc(Cl)c1)c1c(N)n(CC(C)C)c(=O)[nH]c1=O	-	-	-	-	-
O=C(O)c1ccccc1C(=O)Nn1cnnc1	-	-	-	-	-
COc1cccc(CN(C)C(=O)c2cccc(S(=O)(=O)N3CCN(c4ccc(F)cc4)CC3)c2)c1OC	.	.	.	10.4µM	?
Fc1ccc2nc3[nH]c4ccccc4c3nc2c1	-	44	62	-	-
CCOC(=O)c1nn(-c2ccc(F)cc2)c(=O)c2c(N)scc12	-	19	-	?	-
Cc1ccccc1C(=O)c1cccn1CC(=O)N1CCCCC1	-	-	-	-	-
Cc1cccc(CCNC(=O)CCNS(=O)(=O)c2cc(Br)cnc2N)c1	-	-	-	?	?
SMILES	LmPK inh	Cycloheximide cs	Shiga toxin inh	Pf growth 48h	Pf growth 96h
O=S(=O)(Nc1ccc(-c2nc3cccnc3s2)cc1)c1cccs1	-	28.1	-	-	-
Cc1ccc(C)c(-n2ccnc2SCC(=O)c2c(N)n(C3CC3)c(=O)[nH]c2=O)c1	.	.	.	-	?
CC(C)C[C@H](NC(=O)c1nc[nH]c1C(=O)N(C)Cc1ccccc1)C(=O)OC(C)(C)C	-	-	-	?	7.4µM
CCCCN(CCCC)CC(O)COc1ccccc1Br (centres undefined)	-	-	-	4.15µM	-
CC(C)c1cccc(C(C)C)c1OC(=O)NC(=O)c1c(F)cccc1F	-	-	-	?	-
NC(=S)N/N=C/c1ccc(-c2cc(Cl)ccc2Cl)o1	-	-	-	.	4.7µM
CCOC(=O)N/N=C\c1ccc(-c2cc(Cl)ccc2Cl)o1	-	-	-	5.2µM	-
O=C(O)CCC(=O)Nc1ccc(-c2nc3ccc(C(=O)c4ccccc4)cc3[nH]2)cc1	-	21.5	.	-	?
Cc1cc(NC(=O)c2ccccc2F)on1	-	41.8	67.0	-	-
O=C(NCC1CCOCC1)c1cc(COc2ccc(F)cc2F)on1	-	-	-	-	-
Cc1noc(N)c1C(=O)Nc1ccc(C(C)(C)C)cc1	?	39.6	135.8	-	-
COc1ccc(NC2CCCN(C(=O)C3(C)CCCCC3)C2)cc1OC (centres undefined)	-	-	-	-	-
O=C(Oc1ccc2ccccc2c1Cl)N1CCCC1	-	38	59	-	?
CCn1c(SCC(=O)c2ccc3c(c2)OCCO3)nnc1-c1ccco1	-	15	-	-	-
O=C(NC1CCCCC1)c1cc(-c2ccc(Cl)cc2)on1	-	-	-	-	-

Screening results: PubChem BioAssay, National Center for Advancing Translational Sciences (NCATS)
